The supplement of paper PMC8728848
This is one part of a sample in which the strongest signals are shown more often than they occur.

Experiments:
Assay in all cases: glycan array binding signal (z-score within array); higher = stronger binding
Settings in all cases: glycan notation: IUPAC condensed, linker removed
Fuc(a1-2)Gal(b1-4)GlcNAc = biological target: Fuc(a1-2)Gal(b1-4)GlcNAc
Procedure, shortened: (§1)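 The binding signal is a Z-score computed within each array and averaged over linkers. Arrays of the same protein sequence at different concentrations or buffers were also averaged together. Data originate from 3228 arrays in the Consortium for Functional Glycomics database, kept only where the protein sequence was available.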

[1] = biological target: Fuc(a1-2)Gal(b1-4)GlcNAc(b1-3)Gal(b1-4)GlcNAc(b1-2)Man(a1-3)[Fuc(a1-2)Gal(b1-4)GlcNAc(b1-3)Gal(b1-4)GlcNAc(b1-2)Man(a1-6)]Man(b1-4)GlcNAc(b1-4)GlcNAc
Procedure, shortened: as §1

[2] = biological target: Fuc(a1-2)[Gal(a1-3)]Gal(b1-3)GalNAc(b1-3)Gal(a1-4)Gal(b1-4)Glc
Procedure, shortened: as §1

[3] = biological target: Fuc(a1-2)[GalNAc(a1-3)]Gal(b1-4)GlcNAc(b1-2)Man
Procedure, shortened: as §1

Fuc(a1-4)GlcNAc = biological target: Fuc(a1-4)GlcNAc
Procedure, shortened: as §1

[4] = biological target: Gal(a1-3)Gal(b1-3)GlcNAc(b1-6)GalNAc
Procedure, shortened: as §1

[5] = biological target: Gal(a1-3)[Gal(a1-4)]Gal(b1-4)GlcNAc
Procedure, shortened: as §1

Gal(a1-4)GlcNAc = biological target: Gal(a1-4)GlcNAc
Procedure, shortened: as §1

[6] = biological target: Gal(b1-3)GlcNAc(b1-3)Gal(b1-4)GlcNAc(b1-2)[Gal(b1-3)GlcNAc(b1-3)Gal(b1-4)GlcNAc(b1-6)]Man(a1-6)[Gal(b1-3)GlcNAc(b1-3)Gal(b1-4)GlcNAc(b1-2)Man(a1-3)]Man(b1-4)GlcNAc(b1-4)[Fuc(a1-6)]GlcNAc
Procedure, shortened: as §1

[7] = biological target: Gal(b1-3)GlcNAc(b1-3)Gal(b1-4)GlcNAc(b1-6)[Gal(b1-3)GlcNAc(b1-3)]Gal(b1-4)Glc
Procedure, shortened: as §1

[8] = biological target: Gal(b1-4)GlcNAc(b1-2)Man(a1-3)[Gal(b1-4)GlcNAc(b1-2)Man(a1-6)]Man(b1-4)GlcNAc(b1-4)GlcNAc
Procedure, shortened: as §1

[9] = biological target: Gal(b1-4)GlcNAc(b1-2)[Gal(b1-4)GlcNAc(b1-4)]Man(a1-3)[GlcNAc(b1-4)][Gal(b1-4)GlcNAc(b1-2)Man(a1-6)]Man(b1-4)GlcNAc(b1-4)GlcNAc
Procedure, shortened: as §1

[10] = biological target: Gal(b1-4)GlcNAc(b1-3)Gal(b1-4)GlcNAc(b1-3)Gal(b1-4)GlcNAc
Procedure, shortened: as §1

[11] = biological target: Gal(b1-4)GlcNAc(b1-3)Gal(b1-4)GlcNAc(b1-3)Gal(b1-4)GlcNAc(b1-3)Gal(b1-4)GlcNAc(b1-3)Gal(b1-4)GlcNAc(b1-2)[Gal(b1-4)GlcNAc(b1-3)Gal(b1-4)GlcNAc(b1-3)Gal(b1-4)GlcNAc(b1-3)Gal(b1-4)GlcNAc(b1-3)Gal(b1-4)GlcNAc(b1-6)]Man(a1-6)[Gal(b1-4)GlcNAc(b1-3)Gal(b1-4)GlcNAc(b1-3)Gal(b1-4)GlcNAc(b1-3)Gal(b1-4)GlcNAc(b1-3)Gal(b1-4)GlcNAc(b1-2)Man(a1-3)]Man(b1-4)GlcNAc(b1-4)[Fuc(a1-6)]GlcNAc
Procedure, shortened: as §1

[12] = biological target: Gal(b1-4)GlcNAc(b1-3)[GlcNAc(b1-6)]Gal(b1-4)GlcNAc
Procedure, shortened: as §1

[13] = biological target: Gal(b1-4)GlcNAc(b1-6)GalNAc
Procedure, shortened: as §1

Gal4S(b1-4)GlcNAc = biological target: Gal4S(b1-4)GlcNAc
Procedure, shortened: as §1

GalNAc(a1-3)Gal = biological target: GalNAc(a1-3)Gal
Procedure, shortened: as §1

[14] = biological target: GalNAc(b1-4)GlcNAc(b1-3)GalNAc(b1-4)GlcNAc
Procedure, shortened: as §1

[15] = biological target: GlcNAc(b1-3)Gal(b1-4)GlcNAc(b1-2)[GlcNAc(b1-3)Gal(b1-4)GlcNAc(b1-6)]Man(a1-6)[GlcNAc(b1-3)Gal(b1-4)GlcNAc(b1-2)Man(a1-3)]Man(b1-4)GlcNAc(b1-4)GlcNAc
Procedure, shortened: as §1

[16] = biological target: GlcNAc(b1-3)Gal(b1-4)GlcNAc(b1-3)Gal(b1-4)GlcNAc(b1-2)Man(a1-3)[GlcNAc(b1-3)Gal(b1-4)GlcNAc(b1-3)Gal(b1-4)GlcNAc(b1-2)Man(a1-6)]Man(b1-4)GlcNAc(b1-4)GlcNAc
Procedure, shortened: as §1

[17] = biological target: GlcNAc(b1-3)Gal(b1-4)GlcNAc(b1-3)Gal(b1-4)GlcNAc(b1-3)Gal(b1-4)GlcNAc(b1-2)Man(a1-3)[GlcNAc(b1-3)Gal(b1-4)GlcNAc(b1-3)Gal(b1-4)GlcNAc(b1-3)Gal(b1-4)GlcNAc(b1-2)Man(a1-6)]Man(b1-4)GlcNAc(b1-4)[Fuc(a1-6)]GlcNAc
Procedure, shortened: as §1

[18] = biological target: GlcNAc(b1-3)Gal(b1-4)GlcNAc(b1-3)Gal(b1-4)GlcNAc(b1-3)Gal(b1-4)GlcNAc(b1-3)Gal(b1-4)GlcNAc(b1-2)Man(a1-3)[GlcNAc(b1-3)Gal(b1-4)GlcNAc(b1-3)Gal(b1-4)GlcNAc(b1-3)Gal(b1-4)GlcNAc(b1-3)Gal(b1-4)GlcNAc(b1-2)Man(a1-6)]Man(b1-4)GlcNAc(b1-4)[Fuc(a1-6)]GlcNAc
Procedure, shortened: as §1

[19] = biological target: GlcNAc(b1-3)Gal(b1-4)GlcNAc(b1-3)Gal(b1-4)GlcNAc(b1-3)Gal(b1-4)GlcNAc(b1-3)Gal(b1-4)GlcNAc(b1-2)[GlcNAc(b1-3)Gal(b1-4)GlcNAc(b1-3)Gal(b1-4)GlcNAc(b1-3)Gal(b1-4)GlcNAc(b1-3)Gal(b1-4)GlcNAc(b1-6)]Man(a1-6)[GlcNAc(b1-3)Gal(b1-4)GlcNAc(b1-3)Gal(b1-4)GlcNAc(b1-3)Gal(b1-4)GlcNAc(b1-3)Gal(b1-4)GlcNAc(b1-2)Man(a1-3)]Man(b1-4)GlcNAc(b1-4)[Fuc(a1-6)]GlcNAc
Procedure, shortened: as §1

[20] = biological target: GlcNAc(b1-4)[GlcNAc(b1-6)]GalNAc
Procedure, shortened: as §1

Kdn(a2-3)Gal(b1-4)GlcNAc = biological target: Kdn(a2-3)Gal(b1-4)GlcNAc
Procedure, shortened: as §1

[21] = biological target: Neu5Ac(a2-3)Gal(b1-3)[Fuc(a1-4)]GlcNAc
Procedure, shortened: as §1

[22] = biological target: Neu5Ac(a2-3)Gal(b1-3)[Fuc(a1-4)]GlcNAc(b1-3)Gal(b1-3)[Fuc(a1-4)]GlcNAc
Procedure, shortened: as §1

[23] = biological target: Neu5Ac(a2-3)Gal(b1-3)[Neu5Ac(a2-6)]GalNAc
Procedure, shortened: as §1

[24] = biological target: Neu5Ac(a2-3)Gal(b1-4)GlcNAc(b1-2)Man(a1-3)[Neu5Ac(a2-3)Gal(b1-4)GlcNAc(b1-2)Man(a1-6)]Man(b1-4)GlcNAc(b1-4)GlcNAc
Procedure, shortened: as §1

[25] = biological target: Neu5Ac(a2-3)Gal(b1-4)GlcNAc(b1-3)Gal(b1-4)GlcNAc
Procedure, shortened: as §1

[26] = biological target: Neu5Ac(a2-3)Gal(b1-4)GlcNAc(b1-3)[Neu5Ac(a2-3)Gal(b1-4)GlcNAc(b1-6)]GalNAc
Procedure, shortened: as §1

[27] = biological target: Neu5Ac(a2-3)Gal(b1-4)[Fuc(a1-3)]GlcNAc
Procedure, shortened: as §1

[28] = biological target: Neu5Ac(a2-6)Gal(b1-4)GlcNAc(b1-2)Man(a1-3)[GlcNAc(b1-4)][Neu5Ac(a2-6)Gal(b1-4)GlcNAc(b1-2)Man(a1-6)]Man(b1-4)GlcNAc(b1-4)GlcNAc
Procedure, shortened: as §1

[29] = biological target: Neu5Ac(a2-6)Gal(b1-4)GlcNAc(b1-2)Man(a1-3)[Neu5Ac(a2-3)Gal(b1-4)GlcNAc(b1-2)Man(a1-6)]Man(b1-4)GlcNAc(b1-4)GlcNAc
Procedure, shortened: as §1

[30] = biological target: Neu5Ac(a2-6)Gal(b1-4)GlcNAc(b1-2)Man(a1-3)[Neu5Ac(a2-6)Gal(b1-4)GlcNAc(b1-2)Man(a1-6)]Man(b1-4)GlcNAc(b1-4)GlcNAc
Procedure, shortened: as §1

[31] = biological target: Neu5Ac(a2-6)Gal(b1-4)GlcNAc(b1-2)Man(a1-3)[Neu5Ac(a2-6)Gal(b1-4)GlcNAc(b1-2)Man(a1-6)]Man(b1-4)GlcNAc(b1-4)[Fuc(a1-6)]GlcNAc
Procedure, shortened: as §1

[32] = biological target: Neu5Ac(a2-6)Gal(b1-4)GlcNAc(b1-3)Gal(b1-4)GlcNAc(b1-3)Gal(b1-4)GlcNAc
Procedure, shortened: as §1

[33] = biological target: Neu5Ac(a2-6)Gal(b1-4)GlcNAc(b1-6)GalNAc
Procedure, shortened: as §1

[34] = biological target: Neu5Ac(a2-6)Gal(b1-4)GlcNAc6S
Procedure, shortened: as §1

[35] = biological target: Neu5Ac(a2-8)Neu5Ac(a2-3)Gal(b1-4)GlcNAc
Procedure, shortened: as §1

[36] = biological target: Neu5Ac(a2-8)Neu5Gc(a2-3)Gal(b1-4)GlcNAc
Procedure, shortened: as §1

[37] = biological target: Neu5Gc(a2-3)Gal(b1-3)GlcNAc
Procedure, shortened: as §1

[38] = biological target: Neu5Gc(a2-3)Gal(b1-3)[Fuc(a1-4)]GlcNAc
Procedure, shortened: as §1

[39] = biological target: Neu5Gc(a2-8)Neu5Gc(a2-3)Gal(b1-4)GlcNAc(b1-3)Gal(b1-4)GlcNAc
Procedure, shortened: as §1

[40] = biological target: Neu5Gc(a2-8)Neu5Gc(a2-6)Gal(b1-4)GlcNAc
Procedure, shortened: as §1

B1: PX9961W-pdi-543-27-543 (Parabacteroides distasonis) (protein)
chain: EGNATTTSYFLNDQQAIDAIDGLYERFHQEGCYGRELFWEQGAACDIVWGRTRGYNSLATLAYTGDESPLRDVFSRMYSTMSRANWIIQELVKKEKGTTLTAVEKRSLGEAYFSRGWAHYLIAYRYGTDKQGVPFVRYEDFPDDYDNSIPPQQATVMDNYKLIIEDMDKAIAYLPIFESYDADNRGRAHQAAAVAFKAKTYAYWATWDATQWNNVIEMVNQLENNYNRDLAPTFAELFSSDLKDYWNAEYLWTIPSIGGALPGGTEFPGIILENKGWGKYNGWGQMKPSYDIYEEMAKDGKGNDRLVRSILEYNQEFPFFGETRKFWSTSDLEAGFMINKYMDAFKYSDPVGEGAVSANGDWPTVRVNFPIIRFAEMLLFRAEAYLMTGQADKATADINRIRLRSNLTPLTGTATMKDLYHERRCELAFEFTDHLFDLKRWNRSSNADIKTLADKELNAHPRIRRYEDRANPESAFTIIGYEDYTNKNAYQAHMMVFPYPSEEITKSNGQLKQNEGY
glycan array binding signal (z-score) (Fuc(a1-2)Gal(b1-4)GlcNAc): -0.724
glycan array binding signal (z-score) [1]: 0.321
glycan array binding signal (z-score) [2]: -0.488
glycan array binding signal (z-score) [3]: 0.843
glycan array binding signal (z-score) (Fuc(a1-4)GlcNAc): -0.806
glycan array binding signal (z-score) [4]: -0.936
glycan array binding signal (z-score) [5]: 4.9
glycan array binding signal (z-score) (Gal(a1-4)GlcNAc): -0.436
glycan array binding signal (z-score) [6]: 3.68
glycan array binding signal (z-score) [7]: 2.47
glycan array binding signal (z-score) [8]: 0.803
glycan array binding signal (z-score) [9]: -0.379
glycan array binding signal (z-score) [10]: 0.348
glycan array binding signal (z-score) [11]: 2.95
glycan array binding signal (z-score) [12]: -1.13
glycan array binding signal (z-score) [13]: 0.97
glycan array binding signal (z-score) (Gal4S(b1-4)GlcNAc): -0.282
glycan array binding signal (z-score) (GalNAc(a1-3)Gal): -0.723
glycan array binding signal (z-score) [14]: -0.156
glycan array binding signal (z-score) [15]: 2.42
glycan array binding signal (z-score) [16]: 2.38
glycan array binding signal (z-score) [17]: 1.14
glycan array binding signal (z-score) [18]: 2.16
glycan array binding signal (z-score) [19]: 2.07
glycan array binding signal (z-score) [20]: 0.793
glycan array binding signal (z-score) (Kdn(a2-3)Gal(b1-4)GlcNAc): -0.351
glycan array binding signal (z-score) [21]: -0.779
glycan array binding signal (z-score) [22]: 2.45
glycan array binding signal (z-score) [23]: -1.05
glycan array binding signal (z-score) [24]: -0.589
glycan array binding signal (z-score) [25]: -0.712
glycan array binding signal (z-score) [26]: -0.167
glycan array binding signal (z-score) [27]: -0.648
glycan array binding signal (z-score) [28]: -0.023
glycan array binding signal (z-score) [29]: -0.733
glycan array binding signal (z-score) [30]: -0.249
glycan array binding signal (z-score) [31]: 0.138
glycan array binding signal (z-score) [32]: -0.315
glycan array binding signal (z-score) [33]: 0.508
glycan array binding signal (z-score) [34]: -0.912
glycan array binding signal (z-score) [35]: -0.026
glycan array binding signal (z-score) [36]: 14.4
glycan array binding signal (z-score) [37]: -0.935
glycan array binding signal (z-score) [38]: -0.874
glycan array binding signal (z-score) [39]: -0.859
glycan array binding signal (z-score) [40]: 0.393
